Compounds with a hit are over-represented: about 1.7% of the library has one in this group of screens.
GLP1R cytotox – qHTS of GLP-1 Receptor Inverse Agonists: Cytotox Screen; HEK293 cAMP-luciferase reporter cells, luminescence, 24 h; 0.13% of 410,000 active; Potency, µM (titrated, usually from 38.3 µM), hits mostly inhibitors; AID 624418, 2012;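 note: loss of luciferase light is scored as toxicity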
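A 23 nL compound transfer followed 12 hours of cell culture at 37 deg C; exposure then lasted 24 hr. Luciferase assay detection reagent was dispensed and plates read for luminescence after a 12 min room-temperature wait.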
GLP1R inv ag – qHTS of GLP-1 Receptor Inverse Agonists (Inhibition Mode) | 1.6% of 410,000 active | Potency, µM (titrated, usually from 38.3 µM), usual class: inhibitors | AID 624417, 2012 | HEK293 GLP-1R CRE-luciferase, luminescence, 24 h; GLP-1R form is constitutively active; note: nearly all actives have a fitted effect of over 55% in size
Target sequence (P43220 whole entry, looked up): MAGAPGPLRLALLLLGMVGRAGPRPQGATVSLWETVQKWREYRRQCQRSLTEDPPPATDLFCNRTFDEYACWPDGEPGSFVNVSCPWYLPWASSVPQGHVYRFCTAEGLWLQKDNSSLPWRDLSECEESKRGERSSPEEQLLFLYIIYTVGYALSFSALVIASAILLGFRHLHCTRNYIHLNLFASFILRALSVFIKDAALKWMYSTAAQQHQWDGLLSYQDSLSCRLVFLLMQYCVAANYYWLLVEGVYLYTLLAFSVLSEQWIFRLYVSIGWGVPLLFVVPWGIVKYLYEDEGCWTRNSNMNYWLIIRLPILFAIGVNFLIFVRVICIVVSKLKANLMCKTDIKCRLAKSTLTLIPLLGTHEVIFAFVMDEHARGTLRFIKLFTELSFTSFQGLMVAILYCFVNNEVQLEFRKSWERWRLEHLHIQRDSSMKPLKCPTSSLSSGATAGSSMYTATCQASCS
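Assay principle: reduced luminescence from a cAMP-responsive reporter in HEK293 cells co-expressing a constitutively active GLP-1R. Conditions: 24 hr compound incubation, 37 deg C, 5% CO2.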
PTHR1 agonist – qHTS for PTHR1 Agonists: Primary Screen; Potency, µM (series often up to 115 µM), actives largely listed as activators; AID 743266, 2014; HEK293 GP2 PTHR1 cells, GloSensor cAMP luminescence, 1 h; 0.075% of 410,000 active; note: nearly all actives have a fitted effect of over 55% in size
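HEK-293-derived GP2 cells expressing PTHR1 and a GloSensor cAMP reporter, 3,000/well, plated overnight, given luciferin plus IBMX (each 0.5 mM as added) for 1 h at 37 °C, then compound for 1 h at 37 °C. Luminescence was read after 15 min at room temperature.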
GLP1R ag – qHTS of GLP-1 Receptor Agonists; Potency, µM (top dose mostly 45.6 µM), usual class: activators; HEK293 GLP-1R CRE-luciferase, luminescence, 4-6 h; cells express a hypersensitive GLP-1R form; 0.007% of 380,000 active; Glucagon-like peptide 1 receptor (Homo sapiens), P43220
RGS4 inh – Inhibitors of Regulator of G Protein Signaling (RGS) 4: qHTS; AID 504845, 2011; Transcreener GDP fluorescence polarization, RGS4-accelerated GTP hydrolysis; Potency, µM (doses to about 114 µM), usual class: inhibitors; 0.039% of 390,000 active; Regulator of G-protein signaling 4 (Homo sapiens), P49798; note: nearly all actives have a fitted effect of over 75% in size
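MLSMR compounds (23 nl, pin-transferred) preincubated 10 min at room temperature with a 500nM (2x) first reagent, then RGS4 at 900nM (2x) plus Transcreener GDP mix added; fluorescence polarization (620/688 nm) read before and after 90 min at 30 °C.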
A number is an active result; - = inactive; ? = inconclusive; . = no result given; ! = a repeat was not active; [ ] = another dose, or the depositor's remark. Calls come from the whole dose curve; as a rule, active = well fitted curve in the direction sought with a large enough effect; inconclusive = small, poorly fitted or top-dose-only effect, or another doubt; inactive = no such curve, though single readings can be large; an effect the other way counts as inactive or inconclusive.

SMILES	GLP1R cytotox	GLP1R inv ag	PTHR1 agonist	GLP1R ag	RGS4 inh
O=C(NCC12CC3CC(CC(C3)C1)C2)c1nn2c(c1Cl)NC(c1ccco1)CC2C(F)(F)F (stereo not given)	-	3.98µM	-	-	-
COc1ccc(-c2cc3nc(C)cc(N)n3n2)cc1	-	7.9µM	-	-	-
Cc1cc(C)n2nc(N)c(N=Nc3ccccc3)c2n1	10µM	-	-	-	-
CCOc1ccccc1NS(=O)(=O)c1c(-c2ccc(C)cc2)csc1C(=O)OC	-	11.2µM	-	.	-
Cc1c(C(=O)N(Cc2cccc(F)c2)C2CCS(=O)(=O)C2)oc2cc(Br)ccc12 (stereo not given)	-	?	-	.	-
O=C(Nc1ccccc1OCc1ccccc1)c1ccccc1Br	-	10µM	-	-	-
Cc1ccccc1Cn1c(CN2CCC(C(=O)NCCc3ccccc3)CC2)cc2ccccc21	-	11µM	-	.	-
Cc1cccc(-c2cccc(NC(=O)C3CCCN(C(=O)c4csc(C)n4)C3)c2)c1 (stereo not given)	-	5µM	-	-	-
CC(=O)c1ccc(N2CCN(C(=O)CS(=O)(=O)c3cccc4nsnc34)CC2)cc1	-	-	-	-	-
CC(C)CC(NC(=O)CNC(=O)C(Cc1ccc(O)cc1)NC(=O)C(CO)NC(=O)C(Cc1c[nH]c2ccccc12)NC(=O)C(Cc1cnc[nH]1)NC(=O)C1CCC(=O)N1)C(=O)NC(CCCN=C(N)N)C(=O)N1CCCC1C(=O)NCC(N)=O (stereo not given)	.	.	.	-	.
O=C(c1ccco1)N1CCN(C(=O)N2c3ccccc3Sc3ccccc32)CC1	3.16µM	?	-	-	-
Cc1ccc(Cl)cc1N1CCN(C(=O)c2ccc(CS(=O)Cc3ccc(Cl)cc3)o2)CC1 (stereo not given)	-	8.9µM	-	-	-
CC(C)CNC(=O)COC(=O)c1c2c(nc3ccccc13)/C(=C\c1cccs1)CC2	-	4.5µM	-	-	-
Cc1ccc(NCCCn2cnc(C(=O)Nc3ccc(C)c(C)c3)n2)cc1C	-	-	-	-	-
CCOc1ccc(NC(=O)c2ccccn2)cc1	-	2µM	-	-	-
Cc1ccccc1Cn1nc(C)c(NC(=O)c2noc3c2CC(C(C)(C)C)CC3)c1C (stereo not given)	-	10µM	-	-	-
COc1ccc(C2c3c(n(C)c4ccccc34)C(=O)N2CC(=O)Nc2ccc(C)cc2Cl)cc1 (stereo not given)	-	-	-	.	-
O=C(CN1C(=O)C2(SCC(=O)N2c2cccc(F)c2)c2ccccc21)NCc1ccccc1Cl (stereo not given)	-	8.91µM	-	-	-
Cc1ccccc1NC(=O)Cn1c(=O)n(Cc2ccc3c(c2)OCO3)c(=O)c2ccccc21	-	-	-	-	-
CN(c1ccccc1)S(=O)(=O)c1cccc(C(=O)NCC(=O)Nc2ccc(F)c(F)c2F)c1	-	?	-	-	-
Cc1nn(-c2ccc(Cl)cc2)c2nc(-c3cccnc3)cc(C(F)(F)F)c12	-	-	-	.	-
O=C(CN(c1cccc(Br)c1)S(=O)(=O)c1ccccc1)N1CCc2ccccc2C1	-	10µM	-	.	-
CCCCC(=O)NC(c1ccco1)c1c(O)ccc2ccccc12 (stereo not given)	-	8.91µM	-	-	-
S=C(Nc1ccc(Oc2ccccc2)cc1)NC1CCCCCC1	?	10µM	-	-	-
CC(C)CCN1C(=O)CSCC1(C)C(=O)NC(C)C (stereo not given)	-	-	-	.	.
SMILES	GLP1R cytotox	GLP1R inv ag	PTHR1 agonist	GLP1R ag	RGS4 inh
Cc1ccc(O)c(CN(C)Cc2cc(C)ccc2O)c1	-	13µM	-	-	-
CCN1CCN(c2ccc(N3CCN(S(=O)(=O)c4ccc(C)c([N+](=O)[O-])c4)CC3)nn2)CC1	-	1.6µM	-	-	-
CCOC(=O)C1(Cc2cccc(OC)c2)CCN(Cc2cccc3c2OCO3)CC1	-	10µM	-	-	-
Cc1nn2c(N3CCOCC3)cc(C(C)C)nc2c1-c1ccccc1	-	-	-	-	-
COc1ccc(OC)c(NC(=S)N(CCc2c(C)[nH]c3ccc(C)cc23)Cc2cccs2)c1	-	11.2µM	-	-	-
O=S(=O)(c1cc(F)ccc1F)N1CCC2(CC1)OCCO2	-	-	-	-	-
COc1ccc(CC(=O)Nc2ccc3nc(N4CCCCC4)cc(C)c3c2)cc1	-	?	-	.	-
CCOc1ccc(OCC)c(NC(=O)CN2CCN(c3cccc(C)c3)CC2)c1	-	?	-	-	-
O=C(O)c1ccc(C[n+]2c(-c3ccccc3)csc2Nc2ccccc2)cc1	-	-	-	-	-
NS(=O)(=O)c1ccc(NC(=O)Nc2ccc(C(F)(F)F)cc2)cc1	-	5.01µM	-	-	-
CC(C)(C)OC(=O)N1CCC2(CC1)Oc1ccc(F)cc1C(=O)C21CC(c2ccccc2)=NO1 (stereo not given)	-	11µM	-	-	-
COc1ccc(C(=O)/C=C2\C(=O)Nc3ccc(Br)cc32)cc1	?	?	-	-	?
CC(C)c1ccccc1OCC(=O)NC1CCCc2ccccc21 (stereo not given)	-[1.53 µM]	?	-	-	-
CCOc1cc(CNC(=O)C(NS(=O)(=O)c2cccs2)C(C)C)cc(OCC)c1OCC (stereo not given)	-	-	-	.	-
CCOc1cc(C(=O)Nc2cc(C)ccn2)cc(OCC)c1OCC	-	-	-	-	-
CCCCN(C=O)c1c(CC)nc2ccc(C(=O)NCCc3c[nH]c4ccccc34)cn12	-	-	-	-	.
COc1ccccc1CC(=O)N(Cc1ccccc1)c1ccc(C)cc1	-	8.9µM	-	-	-
COc1ccc(CNc2oc(COc3ccccc3)nc2C#N)cc1	-	10µM	-	-	-[11.4 µM]
CCN(c1ccccc1)S(=O)(=O)c1ccc(C(=O)N(CCCN(C)C)c2nc3cc4c(cc3s2)OCO4)cc1	?	3.5µM	-	-	-
O=S(=O)(c1ccc(OCC2CO2)cc1)c1ccc(OCC2CO2)cc1 (stereo not given)	?	10µM	-	-	-
CCOC(=O)C1(CCOC)CCN(Cc2cccc(OCc3ccccc3)c2)CC1	-	?	-	-	-
COc1ccc(C(=O)NC(NC(=S)Nc2ccc(S(N)(=O)=O)cc2)C(Cl)(Cl)Cl)cc1 (stereo not given)	-	3.2µM	-	-	-
CCc1ccc(CNC(=O)Cn2ccc3cc(S(=O)(=O)N4CCCCCC4)ccc32)cc1	-	?	-	.	-
O=C(CO/N=C/c1ccccc1)N1c2ccccc2Oc2ccccc21	-	8.91µM	-	-	-
